Phagocytosis inh: inhibitors of macrophage phagocytosis; J774A.1 macrophage IgG-bead phagocytosis, imaging; inhibition, % at 5 µM; 0.07% of 110,000 active;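 active = inhibition above the mean of the plate negative controls plus 5 SD, cut at about 13% in these data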;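 also: phagocytic index as fraction of beads internalized from green versus red external bead signal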
MRP resist rev: reverses drug resistance mediated by MRP. H69AR cells + 2 uM doxorubicin, CellTiter-Glo, 72 h. differential viability (reversal), % at 10 µM. 0.04% of 85,000 active. AID 602;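 active = viability drop by adding the cancer drug above about 55%, with treated viability meeting a 40% cutoff, limit read from the data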;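 also: larger differential means the compound sensitizes cells more to doxorubicin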
Mac1 fbg enh: enhancers of human CD11b/CD18 binding to fibrinogen | P05107+P11215 | K562 CD11b/CD18 adhesion to fibrinogen, ATPlite luminescence | activation, % at 10 µM | 0.07% of 93,000 active | AID 1499;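 active = 10 µM primary screen giving 50% or more activity, confirmed by 40% or more on retest at that dose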
Smad3 inh: inhibitors of human Smad3 transcription factor binding; P84022; TR-FRET Smad3/Dy647-FoxH1 peptide binding, europium anti-His; inhibition, % at 25 µM; 0.29% of 88,000 active;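 active = compounds that reduce the energy-transfer binding signal between the protein and its labelled peptide by more than half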
Target sequence (P84022 whole entry, looked up): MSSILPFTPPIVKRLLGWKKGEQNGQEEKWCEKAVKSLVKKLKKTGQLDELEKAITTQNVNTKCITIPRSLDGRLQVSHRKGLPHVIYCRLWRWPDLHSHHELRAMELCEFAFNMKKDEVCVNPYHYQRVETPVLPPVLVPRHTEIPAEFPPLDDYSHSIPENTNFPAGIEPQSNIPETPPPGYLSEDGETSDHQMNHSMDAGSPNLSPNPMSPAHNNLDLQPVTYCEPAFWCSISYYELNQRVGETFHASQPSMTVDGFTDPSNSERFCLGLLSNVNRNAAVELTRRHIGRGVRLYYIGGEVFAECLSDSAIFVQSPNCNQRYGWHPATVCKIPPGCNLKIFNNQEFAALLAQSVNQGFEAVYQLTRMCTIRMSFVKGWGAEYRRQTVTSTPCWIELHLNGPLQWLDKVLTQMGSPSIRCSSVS
Mac1 fbg inh: inhibitors of human CD11b/CD18 binding to fibrinogen | inhibition, % at 10 µM | 0.54% of 93,000 active | K562 CD11b/CD18 adhesion to fibrinogen, ATPlite luminescence; Mn2+ added to activate the integrin;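 active = primary inhibition of 50% or more at 10 µM, then 40% or more on retest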
MRP1 act: activators of MRP-1. AID 799. viability increase, % at 10 µM. 0.61% of 140,000 active. H69AR cells + doxorubicin, viability rescue, CellTiter-Glo;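 active = viability gain under doxorubicin at or above a set limit, the compound median plus 3 SD, cut at about 4.7% in these data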;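 also: MRP-1 overexpressing cells given doxorubicin 25 µM after compound pretreatment; 18-22 h compound pretreatment then 72 h with doxorubicin before readout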
Numbers stand for hits; – = inactive; · = no result shown; [ ] = remark or other dose. This is a sample that favours compounds with a hit; in the whole collection about 1.2% have one here.

SMILES	Phagocytosis inh	MRP resist rev	Mac1 fbg enh	Smad3 inh	Mac1 fbg inh	MRP1 act
COc1ccc(S(=O)(=O)N(C)c2ccc(C(=O)NCCC(C)C)cc2)cc1	–	–	–	69	–	–
O=C(NNC(=O)c1cccnc1)Nc1cccc(Cl)c1Cl	–	·	–	·	–	–
COc1ccc(NC(=O)c2c(F)cccc2F)cc1S(=O)(=O)Nc1ccc(Br)cc1	–	·	·	·	·	6.3
CCc1nccn1C(=O)c1cnn2c(C(F)F)cc(-c3ccc(C)cc3)nc12	–	·	–	·	–	6.0
CC(C)CN1C(=O)c2ccc(C(=O)Nc3ccncc3)cc2C1=O	–	–	–	–	81.8	–
Cc1sc2nc(SCC(=O)N(CCO)CCO)n(C3CCCCC3)c(=O)c2c1C	–	–	–	–	–	–
c1cc(CSSCc2ccncc2)ccn1	·	·	·	–	·	·
CCOC(=O)c1cc(-c2ccccc2)sc1NC(=O)C(C)Sc1nnnn1C (stereo unspecified)	–	–	–	–	–	–
O=C(COc1ccccc1N1C(=O)c2ccccc2C1=O)c1ccc(Cl)cc1	6.1[artifact]	·	–	·	–	–
Oc1c(C(c2cccs2)N2CCN(c3ccccc3)CC2)sc2ncnn12 (stereo unspecified)	·	–	·	–	·	13.7
COc1cccc(/C=C2\SC(=O)N(CCC(=O)NNC(=O)c3ccccc3Cl)C2=O)c1	·	·	–	·	–	–
CCOc1ccccc1NC(=O)c1cccc(NC(=O)CC(c2ccccc2)c2ccccc2)c1	·	·	·	·	·	8.6
N#C[C@H]1CN[C@H](N)N[C@@H]1N	·	·	·	–	·	·
CCN1C(c2ccccc2)=C(c2ccccc2)S/C1=C\C=C1/SC(=S)N(C)C1=O	·	–	·	–	·	·
O=C1[C@H]2[C@@H]3c4ccccc4[C@H]([C@H]2C(=O)N1c1ccc(OCc2ccccc2)cc1)[n+]1ccccc13	·	·	·	–	·	·
O=C(Cc1ccc(Br)cc1)c1ccc(O)cc1O	–	·	–	·	78	–
CCn1nc([N+](=O)[O-])c(C(C#N)c2nc3cc(C(F)(F)F)ccc3s2)c(Cl)c1=O (stereo unspecified)	–	·	–	·	94	–
CCN(CC)c1ccc(NC(=O)C2CCCN(S(=O)(=O)c3cnc[nH]3)C2)c(C)c1 (stereo unspecified)	–	–	–	–	–	–
Cc1n[nH]c(=S)n(/N=C/c2ccccn2)c1=O	–	–	–	–	–	6.0
CC(CCc1ccccc1)NC(=O)CN1CCN(Cc2ccc(Cl)cc2)C1=O (stereo unspecified)	–	–	–	–	–	7.3
Cc1ccc(/C=C2\SC(=S)N(CCCC(=O)Nc3ccccn3)C2=O)cc1	·	·	·	·	·	6.8
CCOC(=O)C1=C(CC)Nc2ccccc2N=C1NC(=O)Cn1cnc2ccccc2c1=O	–	–	·	–	·	–
Cc1cccc(-c2cc3nc(C)cc(N4CC(C)CC(C)C4)n3n2)c1 (stereo unspecified)	·	–	·	–	·	5.1
Clc1ccc2c(N3CCC(CCC4CCN(c5ncnc6cc(Cl)ccc56)CC4)CC3)ncnc2c1	·	·	·	–	·	·
Cc1ccc(C)c(/C(=N/N=C(N)N)C2CC2)c1	·	·	·	–	·	·
SMILES	Phagocytosis inh	MRP resist rev	Mac1 fbg enh	Smad3 inh	Mac1 fbg inh	MRP1 act
O=C(CN1C(=O)S/C(=C\c2ccc(Cl)cc2)C1=O)NNC(=O)c1ccccc1O	·	·	·	·	·	7.7
Cc1ccc(C(=O)Cn2nnc3ccccc32)cc1	·	·	·	·	·	–
C=CCN(C(=O)Nc1ccc(Cl)cc1)C1CC(=O)N(c2ccc(OC)cc2)C1=O (stereo unspecified)	–	–	–	–	–	6.6
O=S(=O)(c1ccc2ccccc2c1)N1CCN(S(=O)(=O)c2ccc3ccccc3c2)CC1	·	·	·	91	·	·
Cc1ccc(-c2cc(C(F)F)n3ncc(C(=O)Nc4c(C)nn(Cc5ccccc5Cl)c4C)c3n2)cc1	·	·	·	·	·	–
COc1ccc(C(C)NC(=O)C2C(=O)NC3(C)CC2c2ccccc2O3)cc1 (stereo unspecified)	–	–	–	–	–	–
Cc1cc2cc(CN(Cc3cccs3)S(=O)(=O)c3ccc4c(c3)OCCO4)c(=O)[nH]c2cc1C	–	·	·	·	·	–
Cc1ccc(S(=O)(=O)c2c(C)nn(C(C)(C)C)c2OC(=O)c2ccco2)cc1	–	–	–	–	–	–
O=C(O)CCCCn1cnc2c(=S)nc[nH]c21	·	·	·	51.6	·	·
C[C@H]1C[C@@H]2[C@@H]3CCC4=CC(=O)C=C[C@@]4(C)[C@@]3(Cl)[C@H](Cl)C[C@@]2(C)[C@]1(O)C(=O)COP(=O)(O)O	·	·	·	–	·	·
O=C(COC(=O)C1CCN(/C=C/C(=O)C(F)(F)F)CC1)Nc1ccccc1	–	·	–	·	–	–
Fc1cccc(-c2cc3nc(-c4ccccc4)cc(N4CCC5(CC4)OCCO5)n3n2)c1	·	–	·	–	·	6.1
NC(=O)c1ccsc1NC(=O)COC(=O)Cc1cccc2ccccc12	–	–	–	–	84	–
O=S(=O)(Nc1nc2ccccc2nc1N1CCc2ccccc2C1)c1ccc(Cl)cc1	–	·	·	·	·	–
COc1ccc(CNC(=O)COC(=O)CCCOc2ccc(Cl)cc2Cl)cc1	–	·	–	·	–	4.9
Cc1ccc(CN2CCc3c(OCc4ccc(F)cc4)cccc3C2=O)cc1	–	·	–	·	–	–
S[C@@H]1CCCN(Cc2ccccc2)C1	·	·	·	56	·	·
Cn1c(=O)c(NCCc2ccccc2)c2c3c(cccc31)C(=O)c1ccccc1-2	–	64	–	–	–	–
O=C(CCc1ccccc1)Nc1c(F)cccc1F	·	–	·	–	·	·
O=C(NNC1=C(C(=O)C(F)(F)F)CCC1)c1cccc(Cl)c1	–	–	–	–	99	6.5
CC1(C)S[C@H]2[C@H](NC(=O)C3(N)CCCCC3)C(=O)N2[C@@H]1C(=O)O	·	·	·	–	·	·
Cc1ccc(NC(=O)CN2C(=O)S/C(=C\c3cccn3-c3cccc(C(=O)O)c3)C2=O)c(C)c1	–	·	87.0	·	–	–
O=C(O)/C=C/C=C/c1ccc2c(c1)OCO2	·	·	·	–	·	·
CC(=O)c1ccc(NC(=O)CCCN2C(=O)/C(=C/C(C)=C/c3ccccc3)SC2=S)cc1	–	·	–	·	–	6.1
Cc1cccc(-n2c(N)cc(=O)nc2SCC(=O)Nc2nnc(C)s2)c1	–	–	–	–	–	5.7
SMILES	Phagocytosis inh	MRP resist rev	Mac1 fbg enh	Smad3 inh	Mac1 fbg inh	MRP1 act
O=C(O)c1c[nH]c2c(ccc3[nH]cc(C(=O)O)c(=O)c32)c1=O	·	·	·	92.7	·	·
O=C(O)C[C@@H](C(=O)O)c1ccccc1[N+](=O)[O-]	·	·	·	–	·	·
O=C(/C=C/c1cccs1)N1CCN(c2ccccc2F)CC1	–	·	·	·	·	–
COc1ccc(C2c3c(ncn(CCN4CCOCC4)c3=N)Oc3ccc4ccccc4c32)cc1OC (stereo unspecified)	–	–	–	–	–	–
CCOC(=O)C1=C(C)NC(C)=C(C(=O)OC)C1c1cccc(Cl)c1Cl (stereo unspecified)	·	–	·	–	·	–
COc1ccc2c3c([nH]c2c1)[C@H]1C[C@@H]2[C@H](C[C@@H](O)[C@H](OC)[C@H]2C(=O)O)CN1CC3	·	·	·	–	·	·
